Laboratory results taken from PubChem BioAssay (EPA / NIEHS).
Records with an inconclusive call do not appear. Activity calls are given as the source filed them. Rule for the calls: active = hit-call score of the fitted dose curve at least 0.9, where 1 is the maximum; inconclusive = response in the unintended direction; inactive = score below 0.9.

Test: ATG_M_06_TRANS: Attagene TRANS-FACTORIAL HepG2 Assay for M06 Transcription Factor (Internal Marker) (AID 2282983)
Settings: HepG2 Attagene TRANS M06 internal marker reporter
Procedure: ATG_TRANS is a cell-based, multiplexed-readout assay that uses HepG2, a human liver cell line, with measurements taken at 24 hours after chemical dosing in a 24-well plate.ATG_M_06_TRANS is one of 30 assay component(s) measured or calculated from the ATG_TRANS assay. It is designed to make measurements of mRNA induction, a form of inducible reporter, as detected with fluorescence intensity signals by Reverse transcription polymerase chain reaction (RT-PCR) and Capillary electrophoresis technology.Data from the assay component ATG_M_06_TRANS was analyzed into 1 assay endpoint. This assay endpoint, ATG_M_06_TRANS, was analyzed in the positive analysis fitting direction relative to DMSO as the negative control and baseline of activity. Using a type of inducible reporter, measures of mRNA for gain-of-signal activity can be used to understand the background control at the transcription factor-level as they relate to the gene . Furthermore, this assay endpoint can be referred to as a secondary readout, because this assay has produced multiple assay endpoints where this one serves a background control function. To generalize the intended target to other relatable targets, this assay endpoint is annotated to the background measurement intended target family, where the subfamily is internal marker.
Human liver HepG2 cells are transiently transfected with multiple reporter transcription units (MRTUs) in 6-well plates using FuGene 6 reagent (Roche; 3 ml FuGene/1 mg DNA). The MRTU constructs are regulated by a cis-regulating element (promoter). […] A major difference between the CIS and TRANS system is that in CIS activities of endogenous TFs are measured, whereas the TRANS assay evaluates changes in activities of exogenous, chimeric NR-Gal4 proteins. […] At the end of 24 hour incubation, total RNA was isolated using TriZol reagent (Invitrogen). The isolated RNA is then reverse-transcribed using oligo(dT) primer and Mo-MLV reverse transcriptase (Invitrogen) with DNAse I (Ambion) treatment for 30 min. The one-tenth of the produced cDNA was amplified by PCR using Taq DNA polymerase (Invitrogen) and two reporter sequence-specific primers. The PCR products were fluorescently labeled by primer extension with 6-arboxyfluorescein (6-FAM) 5'-labeled reporter sequence-specific primer (2 min at 95 C, 20 s at 68 C and 10 min at 72 C) and these products were digested with 5U of HpaI (New England Biolabs) for 2h at 37 C. The fragments were purified using Qiaquick PCR columns (Qiagen), analyzed on an ABI 3130xL genetic analyzer (Applied Biosystems) with peak positions identified by using a set of X-rhodamine (ROX)-labeled MapMarker1000 molecular weight standards (BioVentures). The raw capillary electrophoresis data was processed using Attagraph software (Attagene).

Question: With `CCC(CC)Nc1c([N+](=O)[O-])cc(C)c(C)c1[N+](=O)[O-]` as the compound, how does the outcome read?
Answer: inactive

Question: Which outcome does the source give for `CCc1cccc(C)c1N(C(=O)CCl)C(C)COC` (stereo not given) here?
Answer: inactive

Question: Which outcome does the source give for `Cc1ccn2nc(S(=O)(=O)Nc3c(F)cccc3F)nc2n1` here?
Answer: inactive

Question: For `CCOP(=S)(OCC)Oc1cc(C)nc(C(C)C)n1`, which outcome is on record?
Answer: inactive

Question: With `CSc1nnc(C(C)(C)C)c(=O)n1N` as the compound, how does the outcome read?
Answer: inactive

Question: For `COc1cccc(C(=O)NN(C(=O)c2cc(C)cc(C)c2)C(C)(C)C)c1C`, which outcome is on record?
Answer: inactive

Question: For `CCOC(=O)COc1cc(-c2nn(C)c(OC(F)F)c2Cl)c(F)cc1Cl`, which outcome is on record?
Answer: inactive

Question: For `CCC(=O)Nc1ccc(Cl)c(Cl)c1`, which outcome is on record?
Answer: inactive

Question: With `CSC1=N[C@@](C)(c2ccccc2)C(=O)N1Nc1ccccc1` as the compound, how does the outcome read?
Answer: inactive

Question: Which outcome does the source give for `CC(=NC#N)N(C)Cc1ccc(Cl)nc1` here?
Answer: inactive

Question: Which outcome does the source give for `O=[N+]([O-])c1cc(C(F)(F)F)c(Cl)c([N+](=O)[O-])c1Nc1ncc(C(F)(F)F)cc1Cl` here?
Answer: inactive

Question: Which outcome does the source give for `COc1cc(OC)nc(Sc2cccc(Cl)c2C(=O)O)n1` here?
Answer: inactive

Question: Which outcome does the source give for `C#CCC1=C(C)C(OC(=O)C2C(C=C(C)C)C2(C)C)CC1=O` (stereo not given) here?
Answer: inactive

Question: For `CCOP(=O)(OCC)Oc1cc(C)nc(C(C)C)n1`, which outcome is on record?
Answer: inactive

Question: With `CC1=NNC(=O)N(/N=C/c2cccnc2)C1` as the compound, how does the outcome read?
Answer: inactive

Question: Which outcome does the source give for `CCOP(=S)(Oc1cnc(C(C)(C)C)nc1)OC(C)C` (stereo not given) here?
Answer: inactive

Question: For `CCOP(=O)(NC(C)C)Oc1ccc(SC)c(C)c1` (stereo not given), which outcome is on record?
Answer: inactive

Question: With `C#CC(C)(C)NC(=O)c1cc(Cl)cc(Cl)c1` as the compound, how does the outcome read?
Answer: inactive

Question: With `C[Si](Cn1cncn1)(c1ccc(F)cc1)c1ccc(F)cc1` as the compound, how does the outcome read?
Answer: inactive

Question: Which outcome does the source give for `O=c1ccc(=O)[nH][nH]1` here?
Answer: inactive

Question: For `CNC(=O)Oc1cccc2c1OC(C)(C)O2`, which outcome is on record?
Answer: inactive

Question: Which outcome does the source give for `CCCSP(=O)(OCC)Oc1ccc(Br)cc1Cl` (stereo not given) here?
Answer: inactive

Question: With `COc1ccc(C(=CC(=O)N2CCOCC2)c2ccc(Cl)cc2)cc1OC` as the compound, how does the outcome read?
Answer: inactive

Question: With `CCOP(=S)(OCC)Oc1ccc2c(C)c(Cl)c(=O)oc2c1` as the compound, how does the outcome read?
Answer: inactive

Question: For `CCc1cnc(C2=NC(C)(C(C)C)C(=O)N2)c(C(=O)O)c1` (stereo not given), which outcome is on record?
Answer: inactive

Question: Which outcome does the source give for `CN(C)NC(=O)CCC(=O)O` here?
Answer: inactive

Question: For `CCCOCC(=Nc1ccc(Cl)cc1C(F)(F)F)n1ccnc1`, which outcome is on record?
Answer: inactive

Question: Which outcome does the source give for `CNc1cnn(-c2cccc(C(F)(F)F)c2)c(=O)c1Cl` here?
Answer: inactive

Question: For `N#CSCSC#N`, which outcome is on record?
Answer: inactive

Question: With `Nc1c(Cl)cc([N+](=O)[O-])cc1Cl` as the compound, how does the outcome read?
Answer: inactive

Question: Which outcome does the source give for `CN1COCN(Cc2cnc(Cl)s2)C1=N[N+](=O)[O-]` here?
Answer: inactive

Question: Which outcome does the source give for `CCOP(=S)(OCC)SCCSCC` here?
Answer: inactive

Question: With `CCCCN(CC)c1c([N+](=O)[O-])cc(C(F)(F)F)cc1[N+](=O)[O-]` as the compound, how does the outcome read?
Answer: inactive

Question: Which outcome does the source give for `FC(F)C(F)(F)OCC(Cn1cncn1)c1ccc(Cl)cc1Cl` (stereo not given) here?
Answer: inactive

Question: With `CCOP(=S)(OCC)Oc1ccc([N+](=O)[O-])cc1` as the compound, how does the outcome read?
Answer: inactive

Question: With `S=C1NCCN1` as the compound, how does the outcome read?
Answer: inactive

Question: With `CCOP(=S)(OCC)OC(Cl)C(Cl)(Cl)Cl` (stereo not given) as the compound, how does the outcome read?
Answer: inactive

Question: For `CC1(C(=O)Nc2ccc(O)c(Cl)c2Cl)CCCCC1`, which outcome is on record?
Answer: inactive

Question: For `C=C(C)[C@H]1Cc2c(ccc3c2O[C@@H]2COc4cc(OC)c(OC)cc4[C@@H]2C3=O)O1`, which outcome is on record?
Answer: inactive

Question: With `CN(C)[C@@H]1C(=O)C(C(N)=O)=C(O)[C@@]2(O)C(=O)C3=C(O)c4c(O)cccc4[C@@](C)(O)[C@H]3[C@H](O)[C@@H]12` as the compound, how does the outcome read?
Answer: inactive
